# Source: PubChem BioAssay (NCI)
# About 83,000 compounds went through this panel and 20% of them were active in at least one assay; those are over-represented in the sample as a whole.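 Assay: single dose, 48 h. Readout: percent growth (0 = no net growth; negative = cell death). Active: <10.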 Active and inactive are the calls of the source.
# Tested on: HL-60(TB) leukemia
# Experiment: NCI-60 one-dose screen, 48 h (100 = growth as untreated, 0 = no growth, -100 = all killed)
# Conditions: 10 µM unless noted
row,Structure (SMILES),growth
1,CC[C@H](Nc1ncnc2nc[nH]c12)c1nc2cccc(NCc3ccc(C(=O)NO)o3)c2c(=O)n1-c1ccccc1,81.4% (inactive)
2,CC1=CC[C@@H]2C(C)(C)C(=O)CC[C@@]2(C)[C@@H]1COc1ccc2ccc(=O)oc2c1,85.9% (inactive)
3,COc1cc(/C=N/NC(=O)c2cnn3c2NC(c2ccccc2)C3)ccc1OC1CCCC1 (stereo not drawn),40.8% (inactive)
4,Cc1[c-]onc1C.Cc1[c-]onc1C.[Ag].[Ag].[NH-]S(=O)(=O)c1ccc(N=Nc2cc(N=Nc3ccc(S([NH-])(=O)=O)cc3)c3c(NC(=O)C(Cl)Cl)cccc3c2OC(=O)C(Cl)Cl)cc1,38.1% (inactive)
5,C1=C(N2CCCC2)CCC1,56.7% (inactive)
6,CCOC(=O)CSc1ncnc2c1c(-c1ccccc1)c(-c1ccccc1)n2-c1ccc(C)cc1,55.9% (inactive)
7,CCN1CC(=O)N(/N=C2\C(=O)Nc3ccccc32)C1=S,82.7% (inactive)
8,COc1ccc2sc3c(NCCCN(C)C)nc4ccccc4c3c(=O)c2c1,38.7% (inactive)
9,O=C(c1ccc(Cl)cc1)N1CCN(c2ccnc3cc(Cl)ccc23)CC1,102% (inactive)
10,Cc1ccc(/C=C2\CN(Cc3cn(CCNc4ccnc5cc(Cl)ccc45)nn3)C/C(=C\c3ccc(C)cc3)C2=O)cc1,-28.8% (active)
11,CCOC(=O)N1C/C(=C/c2ccc(OC)cc2)C(=O)/C(=C/c2ccc(OC)cc2)C1,16.7% (inactive)
12,CN(Cc1cc(Cl)cc(Cl)c1O)Cc1cc(Cl)cc(Cl)c1O,53.1% (inactive)
13,CCCCC[C@@H]1Cc2cc(O)c(C(=O)O)c3c2[C@H](C[C@]2(OC[C@@H](CC(=O)[C@@](C)(CC)C(=O)OC)[C@@H]2C)O3)O1,116% (inactive)
